# Screening data (PubChem)
# DRD3 antagonist: D3 dopamine receptor (human) antagonism | P35462 | AID 652054 | 360,000 tested, 2.5% active | D3R cells, DiscoveRx beta-arrestin luminescence, antagonist mode; hits give low values | max response, negative = inhibition, %; in the data active means max response below about -50%; inconclusive means no clear call, values can overlap the other calls
#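 Cells plated overnight at 1500 cells/well, then exposed to library compounds with dopamine controls for 90 minutes at 37 degrees C. DiscoveRx reagent added for 30–60 minutes at room temperature; luminescence read, quantitative HTS format.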
# DRD3 agonist: activates the human D3 dopamine receptor; D3R DiscoveRx beta-arrestin cells, luminescence, 90 min; P35462; 410,000 tested, 0.58% active; AID 652048; max activation, %; in the data active means max activation above about 30%
#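 Agonist mode: compounds and dopamine controls were applied to plated cells for 90 min at 37 degrees C after an overnight attachment at 1500 cells/well. Luminescent read-out followed 30 - 60 minutes at room temperature with DiscoveRx detection reagent.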
# D1 PAM: potentiators of human D1 dopamine receptor; P21728; potentiation, % at 10 µM; 360,000 tested, 0.036% active; HEK293 TREx D1 cells, calcium flux, dopamine EC20 potentiation; AID 504651; in the data active means potentiation above about 30%
# Target sequence (P21728 whole entry, looked up): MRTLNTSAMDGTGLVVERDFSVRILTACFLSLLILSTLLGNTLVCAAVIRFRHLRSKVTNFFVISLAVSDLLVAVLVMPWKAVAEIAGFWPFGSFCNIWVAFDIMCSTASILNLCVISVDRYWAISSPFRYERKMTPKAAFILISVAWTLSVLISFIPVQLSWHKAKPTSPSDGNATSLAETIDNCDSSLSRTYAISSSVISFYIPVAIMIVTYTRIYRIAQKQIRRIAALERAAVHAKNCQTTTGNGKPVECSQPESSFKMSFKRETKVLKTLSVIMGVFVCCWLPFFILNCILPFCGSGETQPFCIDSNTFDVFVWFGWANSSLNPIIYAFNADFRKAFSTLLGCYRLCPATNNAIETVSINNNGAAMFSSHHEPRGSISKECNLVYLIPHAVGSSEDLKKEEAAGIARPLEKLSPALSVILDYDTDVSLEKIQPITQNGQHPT
# D1 antag: human D1 dopamine receptor antagonism. P21728. HEK293 TREx D1 cells, calcium flux, dopamine EC80; hits give low values. activity change, negative = inhibition, % at 10 µM. 360,000 tested, 3.2% active; in the data active means activity change below about -30%
#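 HEK293 T-REx cells expressing inducible, force-coupled D1 receptor; no-wash Ca dye, 30–90 min RT. Cmpd → 180 s read at 1 Hz → EC80 DA → 180 s read.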
# D1 agonist: agonists of human D1 dopamine receptor; AID 504660; activation, % at 2 µM; 360,000 tested, 1% active; HEK293 T-REx D1 cells, calcium flux, agonist mode; P21728; in the data active means activation above about 30%
#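 Agonism was scored from calcium flux recorded over 180 s (1 read/s) after pintool compound addition, following a 10-cycle baseline. Cells were inducible force-coupled HEK293 TREx D1, plated overnight at 30 C and loaded with no-wash calcium dye.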
# Hits are given with their value; 0 = inactive; ? = inconclusive; - = no result given. A selection: hits, their analogues and other compounds. The true share with any hit is near 6.1%.
SMILES,DRD3 antagonist,DRD3 agonist,D1 PAM,D1 antag,D1 agonist
CCc1cccc(NC(=O)CCS(=O)(=O)c2ccc3nc(C)sc3c2)c1,-,0,0,0,0
C[C@]12CCC(=O)C=C1[C@@H]1C[C@@H]1[C@H]1[C@@H]3[C@@H]4C[C@@H]4[C@@]4(CCC(=O)O4)[C@@]3(C)CC[C@@H]12,-,0,-,-,-
O=C(NC1CCCCC1)c1ccc2c(c1)N(Cc1ccc(Cl)cc1)C(=O)c1ccccc1S2(=O)=O,-,0,0,0,0
Cc1nn2c(NCCCN(C)C)c3c(nc2c1-c1ccccc1)CCC3,0,0,0,0,0
Cc1noc(C)c1C(=O)Nc1nc(-c2cc(F)ccc2F)cs1,0,0,0,-32,0
Cc1cccc(/C=N/NC(=O)c2cccc(Cl)c2)n1,?,0,0,0,0
CCc1ccc2nc3sc(C(=O)O)cc3cc2c1,0,0,0,0,255
O=C(COC(=O)COc1ccc(Cl)cc1Cl)NC1CCCCCC1,0,0,0,0,0
O=C(CNS(=O)(=O)c1ccc(F)cc1)Nc1ccc(C(F)(F)F)cc1,0,0,0,0,0
CCc1nnc(NS(=O)(=O)c2ccc(NC(=S)NC(=O)c3ccc(OC)c(OC)c3)cc2)s1,0,0,0,0,0
CCOc1cccc(OCCOCCN2CCCC2)c1,?,0,0,0,0
O=C(CC1NCCc2ccccc21)Nc1ccc(Cl)cc1 (centres undefined),-87,0,0,0,0
CCOc1cccc2c1OC1(C)CC2NC(=O)N1c1cccc(F)c1 (centres undefined),-51,0,0,0,0
O=C(CN1CCCN(S(=O)(=O)c2ccc(Br)cc2)CC1)Nc1ccc2c(c1)OCO2,-,-,0,-49,0
CCCn1nc2cc(C(=O)NCCc3cccs3)ccc2c1OCC,0,0,0,-83,0
CC(C)(C)c1ccc(CC(=O)N2CCC2(C)C(=O)N2CCCCC2)cc1 (centres undefined),0,0,-,-,-
CNC[C@@H]1Oc2cc(Br)ccc2S(=O)(=O)N([C@@H](C)CO)C[C@H]1C,0,0,-,-,-
COC(=O)c1c(-c2cc(OC)cc(OC)c2)sc2ccc(OC)cc12,0,62.3,-,-,-
COc1ccccc1C(O)c1ncc(-c2cccc(C(F)(F)F)c2)[nH]1 (centres undefined),0,0,-,-,-
CN(C)CCNC(=O)C1CCN(c2ncnc3c2nc2n3CCCCC2)CC1,-,0,0,0,0
COc1cc(OC)c(NC(=O)Cc2c(C(=O)O)c(C)cn2C)cc1Cl,-,0,0,0,0
COc1ccc(C(=O)N2CCN(C3CCC(c4ccccc4)CC3)CC2)cc1OC (centres undefined),?,0,0,-37,0
Clc1cc2nc[nH]c2cc1Cl,0,37,0,0,0
Cc1ccc(CNC(=O)CN2Cc3ccccc3C2=O)cc1,-,0,0,-37,0
Cc1cc2c(s1)c1cnn(Cc3ccc(F)cc3Cl)c(=O)c1n2C,-,-,0,0,0
SMILES,DRD3 antagonist,DRD3 agonist,D1 PAM,D1 antag,D1 agonist
CCOC(=O)C1=C(O)c2ccccc2C(=O)/C1=C\c1ccc(C)cc1,0,0,0,0,34
NN=C1c2ccccc2C(=O)C1C(=O)C(c1ccccc1)c1ccccc1 (centres undefined),0,0,-,-,-
CCCn1c(SCc2nc(-c3ccccc3OCC)no2)nnc1-c1ccc(Cl)cc1,-,0,0,0,0
Cc1nn2c(NCCCN(C)C)c3c(nc2c1-c1ccccc1)CCCC3,0,0,0,-38,0
CCOC(=O)c1c[nH]c(=S)n(-c2ccccc2)c1=O,0,30,0,0,0
CCN(CC)CCCNC(=O)c1c(C)oc2ncn(CC(C)C)c(=O)c12,-,0,0,0,0
Cc1csc(=O)n1CCC(=O)OCC(=O)N(CC(C)C)c1c(N)n(Cc2ccccc2)c(=O)[nH]c1=O,0,0,0,0,0
O=C(NCc1ccccn1)c1ccc(Cn2cc(Br)cn2)o1,0,0,0,0,0
O=C(CCNC(=O)c1ccco1)Nc1nc(-c2ccccc2)cs1,0,0,-,-,-
COc1cccc(-c2ncc3ccccc3c2COC(=O)N2CCCCC2)c1,0,0,0,-,0
CCOCCCNc1nc2c(C)cccn2c(=O)c1/C=C1\SC(=S)N(CC(C)C)C1=O,0,0,0,0,30
CC1CCN(CCCCOc2ccc(C(=O)c3ccccc3)cc2)CC1,-75,0,0,0,0
Cn1c(C(=O)N2CCCc3ccccc32)cc2sccc21,0,0,0,0,44.5
Cc1csc(SC(C)C(=O)Nc2ccc(S(=O)(=O)N3CCCC3)cc2)n1 (centres undefined),0,0,0,-40.2,0
NS(=O)(=O)c1ccc(CCNC(=O)c2cccc(S(=O)(=O)N3CCCC3)c2)cc1,0,0,0,0,0
Cc1ccc(C)c(NC(=O)CCCN2C(=O)COc3ccc(C)cc32)c1,-,0,0,0,0
CCN(CC)c1ccc(N)cc1S(=O)(=O)Nc1ccccc1OC,0,0,0,-31.5,0
O=C(CCCN1CCN(c2ccccn2)CC1)c1ccc(F)cc1,0,0,0,-74,0
NC(c1ccc(F)c(F)c1)c1nc(-c2cc(F)cc(F)c2)cs1 (centres undefined),-72,0,-,-,-
Cc1ccc2c(n1)sc1c(-c3ccc(Br)cc3)c(C#N)c(N)nc12,0,0,0,-31,0
CCOC(=O)N1CCN(C(=O)c2oc3ccc(S(=O)(=O)N4CCCCC4)cc3c2C)CC1,0,44.0,0,0,0
COc1ccc(-n2cc(C(=O)NCc3ccc(Cl)cc3)c3ccccc3c2=O)cc1,-,0,0,0,0
Cc1ccc(NC(=O)c2cnn(-c3ccccc3)c2C)c(C)c1,0,0,0,-58.0,0
Clc1ccc(CNc2ncnc3[nH]ncc23)cc1Cl,0,0,-,-,-
CCC1CCCCN1C(=O)CSc1nc(-c2ccc(OC)c(OC)c2)cc(C(F)(F)F)n1 (centres undefined),-,0,0,0,0
SMILES,DRD3 antagonist,DRD3 agonist,D1 PAM,D1 antag,D1 agonist
COc1ccc(OC)c(NC(=O)COC(=O)/C=C/c2ccc(Cl)cc2)c1,0,0,0,-33,0
COCCCNC(=O)N1[C@H](c2cccs2)[C@@H](C)C(=O)[C@@H](C)[C@@H]1c1cccs1,-,0,0,0,0
O=[N+]([O-])c1c(Nc2ccccn2)cc(Cl)c2nonc12,-86,0,0,0,0
Nc1nnc(SC2CC(=O)N(c3ccccc3)C2=O)s1 (centres undefined),-55,0,0,0,0
CCOc1ccc(S(=O)(=O)Nc2nc3ccccc3nc2-n2ccc(=NC(=O)c3ccccc3C)cc2)cc1,0,0,0,0,61.5
COc1ccc(Cl)c(NC(=O)NCCN2CCN(c3ccccc3)CC2)c1,?,0,0,-65,0
CCCCn1nc(NC(=O)c2cccc(Cl)c2)c2cc3cccc(C)c3nc21,-,0,0,0,0
CCc1ccc(-n2nc(C)c3c(C)cc(=O)n(CC(=O)Nc4ccc(OC)c(OC)c4)c32)cc1,-,0,0,0,0
CN(C)CCNc1nc2sc3c(c2c(=O)n1CCc1ccccc1)CCCCC3,0,0,0,-35,106
